PubChem BioAssay (NCATS)
Results filed as inconclusive are left out. Calls of active or inactive are those of the source. Unless noted, the call rests on the fitted dose curve; in most records, active means well fitted curve in either direction with a large enough effect (not every such curve was filed as active); inconclusive means small, poorly fitted or top-dose-only effect, or another doubt; inactive means flat fitted curve, though single readings scatter.

Experiments:
[1] = target: Lysosomal acid glucosylceramidase (Homo sapiens) (UniProt P04062); experiment: Glucocerebrosidase-p2 (AID 348; in the data active means potency below about 10 µM; further: potency means the concentration at half of the fitted maximal effect); settings: purified GBA, blue fluorogenic substrate, 40 min
In short: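 Normal human glucocerebrosidase (0.2 nM) with blue fluorogenic substrate (80 uM final) in citrate/phosphate pH 5.9 with 10mM sodium taurocholate, 0.01% tween-20; 40 min RT, NaOH/glycine stop; fluorescence Ex 365/Em 440; AC50 from a titration from 0.6 nM upwards.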

[2] = AP1 Signaling Pathway (AID 357); settings: ME-180 AP-1-bla reporter, EGF-induced, beta-lactamase ratio, 5 h; at 7.69 µM (top of the series) unless noted;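 further: ME-180 reporter cells stimulated with EGF at its EC50 level; on the % scale 0 is the no-effect control and ±100 the full control effect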
In short: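 Modulation of EGF-driven AP-1 transcription was assessed with a beta-lactamase reporter in ME-180 cells. Compound and EC50 EGF were co-incubated 5 hours at 37 °C before 2.5-hour CCF4 loading at room temperature and dual-emission reading.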

[3] = target: Cytochrome P450 1A2 (Homo sapiens) (UniProt P05177); experiment: p450-cyp1a2 (AID 410; calls by dose curve; further: potency means the concentration at half of the fitted maximal effect;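 on activity change, negative = inhibition: -100% = full effect of reference inhibitor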); settings: recombinant CYP1A2, luciferin-ME demethylation, luminescence; series mostly up to 11.4 µM
In short: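 Luminescent demethylation readout: Luciferin-ME (100uM, equal to Km) turned over by 20nM CYP1A2 for 60 min at room temperature after NADPH regeneration addition, following 10 min compound preincubation. Normalization used 57 uM furafylline as full inhibition.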

[4] = NFAT Signaling Pathway (AID 444); settings: Jurkat NFAT-bla M1, carbachol, beta-lactamase ratio, 5 h; at 7.69 µM (top of the series) unless noted;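 further: carbachol stimulus at about its EC50 of 1 µM final; on the % scale 0 is the no-effect control and ±100 the full control effect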
In short: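 Jurkat cells with NFAT-driven β-lactamase reporter and co-expressed M1 receptor, stimulated with carbachol (final 1 uM, ~EC50), compound titration, 5 h at 37 °C. CCF4 loaded 1 h at RT; 460/530 nm ratio gave %activity and AC50.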

[5] = Stat Signaling Pathway (AID 446); settings: ME-180 SIE beta-lactamase reporter, IL-6 stimulated, 5 h; at 7.69 µM (top of the series) unless noted;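 further: ME-180 cervical cancer cells given 40 pM IL-6 alongside compound; SIE-controlled beta-lactamase reporter measured as 460/530 nm FRET emission ratio; on the % scale 0 is the no-effect control and ±100 the full control effect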
In short: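 Compound effects on IL-6-induced STAT reporter activity were measured in ME-180 cells. After overnight culture, cells were co-treated with 40 pM IL-6 for 5 hrs before beta-lactamase substrate loading at room temperature.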

[6] = target: Glucocorticoid receptor (Homo sapiens) (UniProt P04150); experiment: GR-GFP Redistribution (AID 450;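 active means compounds whose dose series gives a full or clear partial fitted curve of increased nuclear translocation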; further: potency means the concentration at half of the fitted maximal effect); settings: U2OS GR-GFP nuclear translocation, laser cytometry, 2 h
[7] = target: Glucocorticoid receptor (Homo sapiens) (UniProt P04150); experiment: GR-EFC Redistribution (AID 451; calls by dose curve; further: potency means the concentration at half of the fitted maximal effect); settings: CHO-K1 GR-EFC translocation, beta-gal luminescence, 2 h
In short: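 CHO-K1 cells expressing nuclear EA and GR-ED fragments of b-gal; compounds titrated up to 46 uM final, 2 h at 37 C. GR nuclear translocation read as complemented b-gal luminescence after 1 h RT detection.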

[8] = target: 3',5'-cyclic-AMP phosphodiesterase 4B (Homo sapiens) (UniProt Q07343); experiment: qHTS Assay for Inhibitors of PDE-IV (AID 607; active means well fitted activation curve with a large enough effect in the main read-out, with a control signal flat, not every such curve was filed as active; further: % of control where 0% means no effect); settings: HEK293 ACTOne CNG channel cells, membrane potential fluorescence; series mostly up to 22.9 µM
In short: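 ACTOne HEK293 cells carry a modified cAMP-gated CNG channel and express endogenous PDE4; plated 1000 cells/well, compounds up to 22.9 uM final. Membrane-potential dye fluorescence (ex 535/em 590) was read; parental cells received 10 uM forskolin + 100 uM RO 20-1724.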

[9] = target: Mitogen-activated protein kinase 10 (Mus musculus) (UniProt Q61831); experiment: JNK3 AlphaScreen Assay (AID 530); settings: JNK3 lysate, c-Jun phosphorylation; series mostly up to 11.4 µM;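 further: kinase came from lysate of stimulated human HepG2 cells; signal reports phosphorylation of biotinylated GST-cJun 1-79 at Ser73 with 10 µM ATP; on the % scale 0 is the no-effect control and ±100 the full control effect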
In short: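 Activity was read by AlphaScreen after JNK3-containing HepG2 lysate (cytokine pre-activated) phosphorylated biotinylated GST-cJun with 10 uM ATP at room temperature. Phospho-Ser73 cJun antibody with Protein-A acceptor beads provided detection.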

[10] = target: Cytochrome P450 2C9 (Homo sapiens) (UniProt P11712); experiment: qHTS Assay for Inhibitors and Substrates of Cytochrome P450 2C9 (AID 883; active means well fitted curve in the direction sought with a large enough effect; an effect the other way counts as inactive or inconclusive; further: nearly all actives have a fitted effect of over 60% in size; further: potency means the concentration at half of the fitted maximal effect); settings: recombinant CYP2C9, luciferin-H luminescence, 60 min; series mostly up to 11.4 µM
In short: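 10nM CYP2C9 + 100uM Luciferin-H (=KM), 25mM KPO4; cpd 10 min 37C; NADPH regen, 60 min 37C; stop/detect with P450 Glo-Buffer 20 min; luminescence. Norm. to 57uM sulphaphenazole as full inhibition.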

[11] = target: Cytochrome P450 3A4 (Homo sapiens) (UniProt P08684); experiment: qHTS Assay for Activators of Cytochrome P450 3A4 (AID 885; active means well fitted curve in the direction sought with a large enough effect; an effect the other way counts as inactive or inconclusive; further: nearly all actives have a fitted effect of over 65% in size); settings: recombinant CYP3A4, Luciferin-PPXE luminescence, 60 min; series mostly up to 11.4 µM
In short: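 CYP3A4 activity: Luciferin-PPXE O-dealkylation, 25uM substrate, 200mM KPO4, RT throughout. Read-out is luciferase luminescence; higher values reflect activation.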

[12] = target: Cytochrome P450 3A4 (Homo sapiens) (UniProt P08684); experiment: qHTS Assay for Inhibitors and Substrates of Cytochrome P450 3A4 (AID 884; active means well fitted curve in the direction sought with a large enough effect; an effect the other way counts as inactive or inconclusive; further: nearly all actives have a fitted effect of over 50% in size; further: potency means the concentration at half of the fitted maximal effect); settings: recombinant CYP3A4, Luciferin-PPXE luminescence; series mostly up to 57.1 µM
In short: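 Luminescent readout of luciferin produced by CYP3A4 (20 nM) dealkylation of Luciferin-PPXE, 25 uM (its KM). NADPH-driven reaction ran 60 min at RT after 10 min compound preincubation; data scaled to 57 uM ketoconazole as 100% inhibition.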

[13] = qHTS Assay for Identification of Small Molecule Agonists for Hypoxia Response Element Signaling Pathway (AID 914; active means well fitted activation curve with a large enough effect in the signal ratio, with a control signal flat, not every such curve was filed as active; the % refers to the signal ratio; further: % of control where 0% means no effect); settings: ME-180 (cervical carcinoma) HRE-bla reporter, beta-lactamase ratio, CoCl2, 17 h; activation: stronger effect = higher value
In short: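 HRE-bla ME-180 assay for agonist-like enhancement of an EC50 CoCl2 stimulus: 17 h at 37 degrees Celsius, CCF4 for 2.5 h, ratiometric 460/530 nm signal converted to %Activity and fitted to AC50.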

[14] = target: Cytochrome P450 2C19 (Homo sapiens) (UniProt P33261); experiment: qHTS Assay for Inhibitors and Substrates of Cytochrome P450 2C19 (AID 899; active means well fitted curve in the direction sought with a large enough effect; an effect the other way counts as inactive or inconclusive; further: nearly all actives have a fitted effect of over 60% in size; further: potency means the concentration at half of the fitted maximal effect); settings: recombinant CYP2C19, luciferin-H EGE luminescence; series mostly up to 11.4 µM
In short: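 Luminescent read-out of luciferin formed from Luciferin-H EGE (10uM, equal to KM). Enzyme 5nM in 50mM KPO4; compound added, 10 min at 37C, then NADPH regenerating system for 60 min at 37C. Full inhibition defined by 57uM ketoconazole.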

[15] = target: Cytochrome P450 2D6 (Homo sapiens) (UniProt P10635); experiment: qHTS Assay for Inhibitors and Substrates of Cytochrome P450 2D6 (AID 891; active means well fitted curve in the direction sought with a large enough effect; an effect the other way counts as inactive or inconclusive; further: nearly all actives have a fitted effect of over 60% in size; further: potency means the concentration at half of the fitted maximal effect); settings: recombinant CYP2D6, luciferin-ME EGE luminescence; series mostly up to 11.4 µM
In short: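 Luminescent read-out of luciferin formed by 5 nM human CYP2D6 demethylating 30 uM Luciferin-ME EGE (Km level) over 60 min at room temperature after NADPH regeneration addition. Data normalized to full inhibition by 1.43 uM quinidine.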

Glucocorticoid receptor (Homo sapiens), sequence (P04150 whole entry, looked up, the tested form may be a part): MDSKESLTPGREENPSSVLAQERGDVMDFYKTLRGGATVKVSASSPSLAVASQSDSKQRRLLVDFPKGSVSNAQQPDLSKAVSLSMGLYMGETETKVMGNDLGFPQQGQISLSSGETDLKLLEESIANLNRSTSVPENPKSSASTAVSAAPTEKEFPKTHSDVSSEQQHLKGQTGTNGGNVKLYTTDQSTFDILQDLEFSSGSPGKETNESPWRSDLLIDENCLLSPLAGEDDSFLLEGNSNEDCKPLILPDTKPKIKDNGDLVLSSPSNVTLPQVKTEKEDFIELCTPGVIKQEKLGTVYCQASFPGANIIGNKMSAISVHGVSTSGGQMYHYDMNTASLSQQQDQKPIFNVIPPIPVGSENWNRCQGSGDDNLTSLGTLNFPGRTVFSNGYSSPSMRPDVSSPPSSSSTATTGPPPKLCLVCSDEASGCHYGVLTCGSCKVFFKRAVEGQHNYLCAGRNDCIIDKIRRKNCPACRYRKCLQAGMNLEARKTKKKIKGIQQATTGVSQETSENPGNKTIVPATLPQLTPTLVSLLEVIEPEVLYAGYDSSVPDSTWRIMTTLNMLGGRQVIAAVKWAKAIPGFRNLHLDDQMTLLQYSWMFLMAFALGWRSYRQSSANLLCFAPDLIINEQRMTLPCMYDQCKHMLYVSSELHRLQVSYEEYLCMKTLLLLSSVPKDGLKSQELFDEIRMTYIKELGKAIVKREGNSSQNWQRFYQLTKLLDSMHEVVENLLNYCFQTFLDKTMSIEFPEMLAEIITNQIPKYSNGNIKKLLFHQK
Cytochrome P450 2C9 (Homo sapiens), sequence (P11712 whole entry, looked up): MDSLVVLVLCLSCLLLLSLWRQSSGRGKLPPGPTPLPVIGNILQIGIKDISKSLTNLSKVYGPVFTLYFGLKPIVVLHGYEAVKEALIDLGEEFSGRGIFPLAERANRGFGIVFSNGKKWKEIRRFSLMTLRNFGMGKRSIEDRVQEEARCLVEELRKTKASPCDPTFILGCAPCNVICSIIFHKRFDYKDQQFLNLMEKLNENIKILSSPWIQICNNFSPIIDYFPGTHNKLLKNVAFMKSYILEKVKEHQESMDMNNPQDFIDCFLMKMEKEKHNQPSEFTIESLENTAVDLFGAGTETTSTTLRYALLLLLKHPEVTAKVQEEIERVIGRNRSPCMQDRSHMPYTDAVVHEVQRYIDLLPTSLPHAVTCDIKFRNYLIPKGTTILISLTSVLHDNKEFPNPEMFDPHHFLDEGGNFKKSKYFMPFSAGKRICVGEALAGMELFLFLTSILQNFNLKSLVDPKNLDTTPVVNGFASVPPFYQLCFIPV
Cytochrome P450 3A4 (Homo sapiens), sequence (P08684 whole entry, looked up): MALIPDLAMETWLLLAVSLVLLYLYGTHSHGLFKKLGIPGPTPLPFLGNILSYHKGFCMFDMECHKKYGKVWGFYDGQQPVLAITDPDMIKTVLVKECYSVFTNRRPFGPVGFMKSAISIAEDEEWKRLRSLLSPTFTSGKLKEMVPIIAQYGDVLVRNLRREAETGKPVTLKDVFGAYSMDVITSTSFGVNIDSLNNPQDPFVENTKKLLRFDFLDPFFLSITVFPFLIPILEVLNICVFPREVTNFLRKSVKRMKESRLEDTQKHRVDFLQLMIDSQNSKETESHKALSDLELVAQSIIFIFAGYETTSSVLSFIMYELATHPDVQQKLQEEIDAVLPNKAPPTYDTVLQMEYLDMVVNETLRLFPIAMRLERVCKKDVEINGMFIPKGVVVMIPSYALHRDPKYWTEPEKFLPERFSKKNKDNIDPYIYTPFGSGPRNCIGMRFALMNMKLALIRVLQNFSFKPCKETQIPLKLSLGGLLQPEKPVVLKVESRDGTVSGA
3',5'-cyclic-AMP phosphodiesterase 4B (Homo sapiens), sequence (Q07343 whole entry, looked up): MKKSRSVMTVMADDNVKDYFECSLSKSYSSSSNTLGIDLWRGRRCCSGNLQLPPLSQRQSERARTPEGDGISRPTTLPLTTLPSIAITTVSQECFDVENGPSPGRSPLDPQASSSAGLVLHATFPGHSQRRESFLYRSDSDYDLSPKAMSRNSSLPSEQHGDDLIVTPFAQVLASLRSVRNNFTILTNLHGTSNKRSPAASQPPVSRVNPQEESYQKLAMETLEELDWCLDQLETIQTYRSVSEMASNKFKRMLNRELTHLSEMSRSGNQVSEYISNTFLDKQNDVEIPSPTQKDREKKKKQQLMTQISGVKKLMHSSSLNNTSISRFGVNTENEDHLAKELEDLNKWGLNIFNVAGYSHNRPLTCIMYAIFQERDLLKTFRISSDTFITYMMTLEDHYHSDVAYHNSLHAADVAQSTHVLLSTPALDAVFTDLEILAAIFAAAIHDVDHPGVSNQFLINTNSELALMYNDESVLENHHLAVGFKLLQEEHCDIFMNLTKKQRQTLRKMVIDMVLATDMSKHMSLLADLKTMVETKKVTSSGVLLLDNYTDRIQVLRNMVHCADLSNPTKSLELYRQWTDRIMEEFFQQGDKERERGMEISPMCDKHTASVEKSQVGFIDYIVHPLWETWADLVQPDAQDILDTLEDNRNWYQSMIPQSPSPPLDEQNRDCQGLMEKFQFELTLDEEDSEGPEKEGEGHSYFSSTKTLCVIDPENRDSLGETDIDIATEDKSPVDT
Lysosomal acid glucosylceramidase (Homo sapiens), sequence (P04062 whole entry, looked up): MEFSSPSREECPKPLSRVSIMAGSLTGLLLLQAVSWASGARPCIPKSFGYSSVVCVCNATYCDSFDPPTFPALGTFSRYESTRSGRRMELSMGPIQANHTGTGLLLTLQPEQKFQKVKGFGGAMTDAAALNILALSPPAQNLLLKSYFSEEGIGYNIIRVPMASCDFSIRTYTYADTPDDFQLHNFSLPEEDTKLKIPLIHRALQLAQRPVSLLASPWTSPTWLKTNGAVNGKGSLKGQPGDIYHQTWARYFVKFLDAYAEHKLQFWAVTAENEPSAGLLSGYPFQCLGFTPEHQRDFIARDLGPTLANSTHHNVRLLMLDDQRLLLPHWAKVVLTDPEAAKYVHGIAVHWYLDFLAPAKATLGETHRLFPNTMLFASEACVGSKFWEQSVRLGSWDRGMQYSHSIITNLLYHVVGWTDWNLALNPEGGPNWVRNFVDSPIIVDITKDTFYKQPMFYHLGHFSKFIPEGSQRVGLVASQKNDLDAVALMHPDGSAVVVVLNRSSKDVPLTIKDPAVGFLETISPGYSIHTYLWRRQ
Cytochrome P450 1A2 (Homo sapiens), sequence (P05177 whole entry, looked up): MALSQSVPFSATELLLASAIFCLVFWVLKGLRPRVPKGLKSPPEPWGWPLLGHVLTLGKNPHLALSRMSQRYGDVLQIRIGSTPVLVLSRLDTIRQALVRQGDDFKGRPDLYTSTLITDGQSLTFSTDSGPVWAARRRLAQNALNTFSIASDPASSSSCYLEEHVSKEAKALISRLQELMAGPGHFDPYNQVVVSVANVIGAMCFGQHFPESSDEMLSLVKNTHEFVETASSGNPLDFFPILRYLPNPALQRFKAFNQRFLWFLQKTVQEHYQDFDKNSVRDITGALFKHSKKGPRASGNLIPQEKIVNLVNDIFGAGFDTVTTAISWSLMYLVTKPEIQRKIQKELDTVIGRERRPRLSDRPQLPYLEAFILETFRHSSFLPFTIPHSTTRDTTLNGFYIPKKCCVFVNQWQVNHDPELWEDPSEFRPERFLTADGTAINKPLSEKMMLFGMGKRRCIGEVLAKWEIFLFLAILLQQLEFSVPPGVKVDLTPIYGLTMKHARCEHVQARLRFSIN
Cytochrome P450 2D6 (Homo sapiens), sequence (P10635 whole entry, looked up): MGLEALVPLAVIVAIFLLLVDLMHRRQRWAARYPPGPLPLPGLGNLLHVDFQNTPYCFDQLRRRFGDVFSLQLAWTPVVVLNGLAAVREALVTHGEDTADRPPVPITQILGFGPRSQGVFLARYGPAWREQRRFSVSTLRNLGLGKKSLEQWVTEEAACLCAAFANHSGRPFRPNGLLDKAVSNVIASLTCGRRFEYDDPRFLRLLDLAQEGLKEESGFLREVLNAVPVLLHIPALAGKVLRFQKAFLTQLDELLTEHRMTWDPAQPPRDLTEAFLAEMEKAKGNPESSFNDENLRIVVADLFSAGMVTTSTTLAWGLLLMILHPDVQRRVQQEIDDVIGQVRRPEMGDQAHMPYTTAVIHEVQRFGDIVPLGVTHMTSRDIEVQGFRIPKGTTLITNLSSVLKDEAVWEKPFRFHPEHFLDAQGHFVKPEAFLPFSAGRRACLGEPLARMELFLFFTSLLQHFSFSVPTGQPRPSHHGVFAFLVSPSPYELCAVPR
Cytochrome P450 2C19 (Homo sapiens), sequence (P33261 whole entry, looked up): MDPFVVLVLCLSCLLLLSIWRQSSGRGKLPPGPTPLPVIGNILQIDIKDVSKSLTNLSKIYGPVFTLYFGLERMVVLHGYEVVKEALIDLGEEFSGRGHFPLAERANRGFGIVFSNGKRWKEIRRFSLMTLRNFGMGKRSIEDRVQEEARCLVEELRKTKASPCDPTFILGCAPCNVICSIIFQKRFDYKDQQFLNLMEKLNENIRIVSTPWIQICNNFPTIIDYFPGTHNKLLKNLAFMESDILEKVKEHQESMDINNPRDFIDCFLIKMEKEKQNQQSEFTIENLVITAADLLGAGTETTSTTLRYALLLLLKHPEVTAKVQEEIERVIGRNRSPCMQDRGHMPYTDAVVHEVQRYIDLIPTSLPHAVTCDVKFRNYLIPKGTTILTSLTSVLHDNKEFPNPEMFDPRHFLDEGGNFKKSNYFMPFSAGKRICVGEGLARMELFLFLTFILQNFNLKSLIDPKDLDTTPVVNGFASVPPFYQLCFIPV

COc1ccc(/C=C(\C#N)C(N)=O)cc1OC
inactive: Potency [1] > 11.4 µM | activity change, negative = inhibition [2] -5.77% | activity change, negative = inhibition [4] 11.6% | activity, negative = inhibition [5] -2.19% | Potency [6] > 46 µM | Potency [7] > 9.22 µM | Potency [8]
active: Potency [3] 3.16 µM

O=C(O)c1c(Cl)c(Cl)c(Cl)c(Cl)c1C(=O)Nc1ccc2cn[nH]c2c1
active: Potency [3] 0.2 µM | Potency [10] 0.0794 µM
inactive: Potency [1] > 11.4 µM | activity change, negative = inhibition [2] 1.63% | activity change, negative = inhibition [4] 4.49% | activity, negative = inhibition [5] 20.7% | Potency [6] > 46 µM | Potency [7] > 9.22 µM | Potency [9] | Potency [11]

Cc1nc2cnc(N3CCOCC3)nc2n(Cc2cccs2)c1=O
inactive: Potency [1] > 11.4 µM | activity change, negative = inhibition [2] -18.4% | activity change, negative = inhibition [4] -3.19% | activity, negative = inhibition [5] -5.33% | Potency [6] > 9.22 µM | Potency [7] > 46 µM | Potency [9] | Potency [11]
active: Potency [3] 2 µM

COCCn1c(=O)c(-c2cccs2)nc2cnc(Oc3ccc(OC)cc3)nc21
inactive: Potency [1] > 11.4 µM | activity change, negative = inhibition [2] -1.43% | activity change, negative = inhibition [4] 15.8% | activity, negative = inhibition [5] 11.7% | Potency [6] > 9.22 µM | Potency [7] > 46 µM | Potency [8] | Potency [11]
active: Potency [3] 2.51 µM | Potency [10] 5.01 µM | Potency [12] 0.794 µM

O=C(O)NCc1ccccc1 (tested in a mixture with another compound)
inactive: Potency [1] > 11.4 µM | activity change, negative = inhibition [2] 4.23% | activity change, negative = inhibition [4] -18.9% | activity, negative = inhibition [5] 1.18% | Potency [6] > 46 µM | Potency [7] > 9.22 µM | Potency [9] | activation [13] 1.79%
active: Potency [3] 3.16 µM

O[C@]1(c2ccccc2)c2ccccc2NC2=NCCN21
inactive: Potency [1] > 11.4 µM | activity change, negative = inhibition [2] 12.3% | Potency [3] | activity change, negative = inhibition [4] -13.7% | activity, negative = inhibition [5] 4.27% | Potency [6] > 46 µM | Potency [7] > 9.22 µM | Potency [8]

Nc1cccc2cc(S(=O)(=O)Nc3ccc(C(=O)O)cc3)ccc12
inactive: Potency [1] > 11.4 µM | activity change, negative = inhibition [2] -0.623% | Potency [3] | activity change, negative = inhibition [4] 12.7% | activity, negative = inhibition [5] -1.24% | Potency [6] > 46 µM | Potency [7] > 9.22 µM | Potency [8]

Cc1cc2nc([C@H](C)C(=O)c3ccc(Cl)cc3)c(=O)[nH]c2cc1C
inactive: Potency [1] > 11.4 µM | activity change, negative = inhibition [2] -1.07% | activity change, negative = inhibition [4] -5.22% | activity, negative = inhibition [5] -18.7% | Potency [6] > 46 µM | Potency [7] > 9.22 µM | Potency [8]
active: Potency [3] 0.501 µM

O=C1c2ccccc2C(=O)c2c1ccc(C(=O)O)c2-c1ccc2ccccc2c1
inactive: Potency [1] > 11.4 µM | activity change, negative = inhibition [2] 1.13% | activity change, negative = inhibition [4] 16.7% | activity, negative = inhibition [5] -16.8% | Potency [6] > 46 µM | Potency [7] > 9.22 µM | Potency [8]
active: Potency [3] 1.26 µM | Potency [10] 1.58 µM | Potency [14] 2.51 µM

CCN1CCCCC(=N/O)/C(=N/O)CCCC1
inactive: Potency [1] > 11.4 µM | activity change, negative = inhibition [2] -1.64% | Potency [3] | activity change, negative = inhibition [4] -10.8% | activity, negative = inhibition [5] 2.5% | Potency [6] > 46 µM | Potency [9] | Potency [8]

C[C@H]1CCCC2(CC[N+](C)(CCC[N+](C)(C)C)CC2)C1 (some centres not stated)
inactive: Potency [1] 11.6 µM | activity change, negative = inhibition [2] 14.2% | Potency [3] | activity change, negative = inhibition [4] -5.86% | activity, negative = inhibition [5] 1.53% | Potency [6] > 46 µM | Potency [9] | Potency [8]

Cc1ccc(C(N)=Nc2ccccc2)cc1
inactive: Potency [1] > 11.4 µM | activity change, negative = inhibition [2] 18.3% | Potency [3] | activity change, negative = inhibition [4] -2.23% | activity, negative = inhibition [5] -4.47% | Potency [6] > 46 µM | Potency [7] > 9.22 µM | Potency [8]
active: Potency [15] 3.16 µM

COc1ccc(CCCC(=O)O)c(C)c1
inactive: Potency [1] > 11.4 µM | activity change, negative = inhibition [2] 1.4% | Potency [3] | activity change, negative = inhibition [4] -4.8% | activity, negative = inhibition [5] -0.975% | Potency [6] > 46 µM | Potency [9] | Potency [8] | Potency [10] | activity change, negative = inhibition [12] -0.798% [at 11.4 µM] | Potency [15] | Potency [14] | activation [13] -8.35%

O=C(Nc1nn[nH]n1)c1nc(-c2ccccc2)cc(=O)[nH]1
active: Potency [3] 3.98 µM
inactive: Potency [1] > 11.4 µM | activity change, negative = inhibition [2] 2.85% | activity change, negative = inhibition [4] 0.574% | activity, negative = inhibition [5] -4.08% | Potency [6] > 46 µM | Potency [9] | Potency [8]

COCCn1c(=O)c(-c2cc(F)cc(F)c2)nc2cnc(Oc3ccccc3)nc21
active: Potency [3] 5.01 µM
inactive: Potency [1] > 11.4 µM | activity change, negative = inhibition [2] 0.911% | activity change, negative = inhibition [4] -3.81% | activity, negative = inhibition [5] 0.0611% | Potency [6] > 9.22 µM | Potency [9] | Potency [8] | Potency [11] | activation [13] 20.9%
